# From PubChem BioAssay (NCI)
# Compounds without any hit were thinned out: in the full panel of roughly 83,000, 20% have a hit.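 Step 1: grow cells in 96-well plates. Step 2: add test compound at a single concentration. Step 3: incubate 48 h. Step 4: record percent growth.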 Values without a mark were called inactive. Calls of active or inactive are those of the source. Rule for the calls: active = growth percent below 10; inactive = the rest.
# How the values were obtained:
# Assay in all cases: NCI-60 one-dose screen, 48 h (100 = growth as untreated, 0 = no growth, -100 = all killed)
# HCT-15 colon = conditions: 10 µM unless noted
# HT29 colon = conditions: 10 µM unless noted
# SNB-75 CNS = conditions: 10 µM unless noted
# SNB-19 CNS = conditions: 10 µM unless noted
# U251 CNS = conditions: 10 µM unless noted
# PC-3 prostate = conditions: 10 µM unless noted
# SK-MEL-5 melanoma = conditions: 10 µM unless noted
# UACC-62 melanoma = conditions: 10 µM unless noted
# LOX IMVI melanoma = conditions: 10 µM
# SK-MEL-28 melanoma = conditions: 10 µM unless noted
# SK-MEL-2 melanoma = conditions: 10 µM unless noted
# EKVX NSCLC = conditions: 10 µM unless noted
# SN12C renal = conditions: 10 µM unless noted
# UO-31 renal = conditions: 10 µM unless noted
# TK-10 renal = conditions: 10 µM unless noted
# ACHN renal = conditions: 10 µM unless noted
# CAKI-1 renal = conditions: 10 µM unless noted
# A498 renal = conditions: 10 µM unless noted
# CCRF-CEM leukemia = conditions: 10 µM unless noted
# MOLT-4 leukemia = conditions: 10 µM unless noted
SMILES,growth (HCT-15 colon),growth (HT29 colon),growth (SNB-75 CNS),growth (SNB-19 CNS),growth (U251 CNS),growth (PC-3 prostate),growth (SK-MEL-5 melanoma),growth (UACC-62 melanoma),growth (LOX IMVI melanoma),growth (SK-MEL-28 melanoma),growth (SK-MEL-2 melanoma),growth (EKVX NSCLC),growth (SN12C renal),growth (UO-31 renal),growth (TK-10 renal),growth (ACHN renal),growth (CAKI-1 renal),growth (A498 renal),growth (CCRF-CEM leukemia),growth (MOLT-4 leukemia)
Cc1cccc(-c2nc(Nc3ccc(C)c(S(N)(=O)=O)c3)c3ccccc3n2)c1,-19.4% (active),18%,91.5%,32.5%,29.4%,15.7%,29.5%,43%,-34.7% (active),38.9%,52.2%,22.7%,29.8%,25.2%,60.1%,15.3%,24%,52.8%,17.7%,16.8%
O=c1oc2ccccc2cc1-c1csc(N=Nc2c(O)[nH]c3ccc(Cl)cc23)n1,98.8%,107%,98.1%,89.7%,101%,108%,98.7%,92%,100%,109%,112%,100%,97.9%,97.7%,109%,110%,106%,98.6%,103%,109%
Cc1cc(C)cc(NC(=O)Cn2cc(COn3nnc4ccccc43)nn2)c1,106%,104%,96.3%,96.2%,103%,97.9%,101%,96.9%,100%,100%,105%,102%,97.3%,92.5%,100%,100%,97.4%,118%,105%,100%
CCCCSc1nc(Nc2ccc(C(C)=O)cc2)c(C#N)c(-c2ccc(OC)cc2)n1,74.9%,78.5%,93%,61.8%,10.2%,90.8%,90.1%,96.2%,39.7%,91%,114%,65.1%,27.9%,14.5%,-3.09% (active),2.58% (active),34%,59.7%,100%,88%
CC1(C)CC[C@]2(C(=O)O)CC[C@]3(C)C(=CCC4[C@@]5(C)C[C@@H](O)[C@@H]6OC(c7ccccc7F)OC[C@@]6(C)C5CC[C@]43C)C2C1 (stereo not given in full),5.25% (active),2.5% (active),29.1%,20.3%,3.62% (active),16%,-34.6% (active),0.203% (active),-1.57% (active),19.7%,-14.8% (active),13.8%,3.09% (active),4% (active),7.15% (active),4.14% (active),9.12% (active),31%,17%,2.87% (active)
COc1cc2nc(SCc3ccccc3)n(-c3ccc(Cl)cc3)c(=O)c2cc1OC,33.6%,45.4%,-49.5% (active),-30% (active),-73.1% (active),1.2% (active),82.9%,29.3%,-100% (active),21.6%,28.3%,-13.1% (active),-11.3% (active),-38.8% (active),-38.8% (active),-66.4% (active),-75.5% (active),7.03% (active),18.5%,43.1%
Nc1nc(-c2ccccc2)c(N=Nc2ccc(Cl)cc2[N+](=O)[O-])s1,94.4%,100%,80.1%,89.2%,92.4%,87.1%,98.8%,77.3%,88.2%,107%,90.4%,76.8%,96%,65.2%,169%,101%,82.5%,92%,101%,100%
C#CCOc1cc(N(CC)CC)ccc1C(C(=O)NC(C)(C)C)N(C(=O)C1CCc2cc(F)ccc2O1)c1ccccc1Br (stereo not given),50.2%,51.1%,97.5%,56.5%,48.6%,27.3%,56.8%,40.8%,31.7%,64.8%,3.66% (active),60.4%,56.3%,43.4%,86.3%,42.1%,44.7%,80.9%,57.5%,14.4%
Cc1ccc(C(=O)C(c2c[nH]c3ccccc23)c2c[nH]c3ccccc23)cc1,-15.3% (active),-26.1% (active),70.1%,87.4%,21.6%,17.1%,83%,51.2%,-78.5% (active),19.7%,72.4%,56.5%,-12.8% (active),26.4%,111%,17.9%,18.7%,108%,5.91% (active),5.7% (active)
CC(=O)OCC1OC(OC2C(COC(C)=O)OC(n3cc(COc4ccc5ccc(=O)oc5c4)nn3)C(OC(C)=O)C2OC(C)=O)C(OC(C)=O)C(OC(C)=O)C1OC(C)=O (stereo not given),102%,114%,69.2%,100%,106%,98.8%,99.2%,94.2%,104%,109%,113%,107%,98.3%,74.7%,108%,102%,88.1%,116%,100%,97%
COc1ccc(/C=C/c2n(Cc3ccc4ccccc4c3)c3ccccc3[n+]2Cc2ccc3ccccc3c2)cc1,-76.9% (active),-97.1% (active),-95.7% (active),-94.6% (active),-94.3% (active),-25.1% (active),-97.6% (active),-90.5% (active),-80.4% (active),-89% (active),-93.7% (active),-82.7% (active),-88.8% (active),-93% (active),-93.7% (active),-100% (active),-100% (active),-79.8% (active),-24.2% (active),-2.71% (active)
Cc1ccc(C2CC(c3ccc(S(=O)(=O)NCCNc4nc(Nc5ccc(F)cc5)nc(N(C)C)n4)cc3)=Nc3c(N)nc(N)nc3N2)cc1 (stereo not given),29.1%,-14.3% (active),77.7%,60.4%,47.3%,33.5%,29.1%,63.7%,6.81% (active),59.8%,76.9%,62.7%,74.2%,67.4%,96.5%,61%,76.9%,89.2%,18.4%,4.77% (active)
COc1cccc(-c2nc(Nc3ccc(S(N)(=O)=O)cc3)c3ccccc3n2)c1,5.48% (active),13.8%,61.1%,50.4%,40.3%,29.3%,25.6%,37.5%,24.8%,47.3%,46.6%,45.5%,44.6%,17.4%,47.3%,17.7%,25.2%,23.9%,18.7%,16.8%
Cc1ccc(S(=O)(=O)c2nc(S(=O)(=O)c3ccc(C)cc3)c(N3CCC(O)CC3)s2)cc1,22.9%,77.8%,97.5%,68.3%,57.7%,56.8%,78.1%,42%,50.5%,81.9%,66.6%,63.1%,74%,73.7%,129%,97.8%,69.2%,86.1%,23.8%,38%
CCOC(=O)C1=C(N)N(c2ccccc2)C2=C(C(=O)CC(C)(C)C2)C1c1ccccc1Cl (stereo not given),49.1%,55%,66.3%,70.5%,79.3%,29.6%,60.5%,44%,85.4%,81.4%,57.7%,74.6%,75%,55.3%,100%,69.2%,46.7%,99.4%,48.4%,25.8%
